High-throughput results: PubChem BioAssay, National Center for Advancing Translational Sciences (NCATS)
Pol iota inh = qHTS for Inhibitors of Polymerase Iota; DNA polymerase iota (Homo sapiens), Q9UNA4; Pol iota fluorescent replication assay, 10 min; Potency, µM (titrated, usually from 115 µM), without a hit: at the highest dose activity, negative = inhibition, hits mostly inhibitors; 390,000 tested, 1% active; AID 588590, 2011; also: potency is read from the fitted curve at half-maximal effect
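Fluorescent replication assay read twice, at 0 min and 10 min after adding 50 nM (final) substrate. Enzyme (10 nM) and compounds were first incubated 15 min at room temperature; enzyme-free buffer wells were negative controls.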
POLB inh = qHTS Assay for Inhibitors of DNA Polymerase Beta; P06746; Pol beta primer extension/strand displacement, fluorescence kinetic; Potency, µM (series often up to 114 µM), inactives show top-dose activity change, negative = inhibition, hits mostly inhibitors; 340,000 tested, 1.3% active; AID 485314, 2010; also: potency is read from the fitted curve at half-maximal effect; % is scaled to controls: 0 for no effect and ±100 for the full control effect
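Reaction started by 50 nM substrate onto compound-treated Pol beta (10 nM, 15 min preincubation, room temperature); plates read at 0 min and 10 min. Normalized concentration-effect data fitted by four-parameter Hill equation.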
PI5P4K alpha inh = qHTS for Inhibitors of phosphatidylinositol 5-phosphate 4-kinase (PI5P4K) | Phosphatidylinositol 5-phosphate 4-kinase type-2 alpha (Homo sapiens), P48426 | PI5P4Kalpha enzyme, ADP-Glo luminescence, 60 min; active compounds read low | max response, % | 330,000 tested, 1.2% active | AID 652105, 2013; active = max response of -50% or lower; inconclusive = between -30% and -50%; inactive = -30% or higher; also: value at the top dose of about 77 µM; % is scaled to controls: 0 for no effect and ±100 for the full control effect
Target sequence (P48426 whole entry, looked up): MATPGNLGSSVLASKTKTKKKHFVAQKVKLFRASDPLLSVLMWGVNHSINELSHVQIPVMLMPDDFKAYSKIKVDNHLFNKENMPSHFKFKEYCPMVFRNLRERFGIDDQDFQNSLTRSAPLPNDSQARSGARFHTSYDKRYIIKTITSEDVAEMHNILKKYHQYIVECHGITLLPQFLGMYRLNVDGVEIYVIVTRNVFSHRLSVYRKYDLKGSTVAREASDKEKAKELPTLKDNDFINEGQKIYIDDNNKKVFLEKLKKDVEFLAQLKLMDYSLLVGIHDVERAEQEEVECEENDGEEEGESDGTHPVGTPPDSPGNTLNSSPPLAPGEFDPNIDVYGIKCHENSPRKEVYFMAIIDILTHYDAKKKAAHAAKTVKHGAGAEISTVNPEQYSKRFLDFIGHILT
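ADP-Glo luminescence end-point read after a 60 min room-temperature kinase reaction of PI5P4Kalpha plus substrate, initiated with ATP at 5 microM final. Buffer: 0.038 M HEPES pH 7.4, EGTA, 0.1% CHAPS, 5% DMSO.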
Pol kappa inh = qHTS for Inhibitors of Polymerase Kappa | Potency, µM (highest dose often 107 µM), for the others: at the top dose activity, negative = inhibition, actives largely listed as inhibitors | 400,000 tested, 0.53% active | purified Pol kappa, fluorescent DNA synthesis assay, 10 min | DNA polymerase kappa (Homo sapiens), Q9UBT6 | AID 588579, 2011; also: potency is read from the fitted curve at half-maximal effect; % is scaled to controls: 0 for no effect and ±100 for the full control effect
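Kinetic fluorescence readout at 0 and 10 min followed reaction start with substrate at 50 nM final. Beforehand, enzyme (10 nM Pol kappa) stood 15 min with compound at room temperature; buffer-only wells were negative controls.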
WRN helicase inh = qHTS for Inhibitors of WRN Helicase; 360,000 tested, 0.46% active; Potency, µM (titrated, usually from 114 µM), inactives show top-dose activity change, negative = inhibition, most hits filed as inhibitors; AID 651768, 2012; WRN helicase unwinding, fluorescent forked duplex, kinetic; Bifunctional 3'-5' exonuclease/ATP-dependent helicase WRN (Homo sapiens), Q14191; also: potency is read from the fitted curve at half-maximal effect; % is scaled to controls: 0 for no effect and ±100 for the full control effect; nearly all actives have a fitted effect of over 55% in size
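Kinetic red-fluorescence monitoring (525/598 nm) tracks WRN helicase activity after 100 nM fluorophore-quencher forked duplex and 2 mM ATP are added to 20 nM enzyme pretreated 15 min at room temperature with compound.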
Pol eta inh = qHTS for Inhibitors of Polymerase Eta. recombinant Pol eta, fluorescent DNA replication assay. DNA polymerase eta (Homo sapiens), Q9Y253. 390,000 tested, 1.2% active. AID 588591, 2011. Potency, µM (highest dose often 114 µM), without a hit: at the highest dose activity change, negative = inhibition, usual class: inhibitors; also: potency is read from the fitted curve at half-maximal effect; % is scaled to controls: 0 for no effect and ±100 for the full control effect
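Fluorescent replication assay: 50 nM final substrate added after a 15 min room-temperature compound preincubation with 10 nM enzyme. Signal taken at 0 min and again at 10 min.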
TbPGK inh = qHTS for inhibitors of Phosphogylcerate Kinase: Hit Validation Screen | shares compounds with Pol kappa inh | TbPGK coupled GAPDH assay, Kinase-Glo luminescence | Potency, µM (series often up to 57.5 µM), for the others: at the highest dose activity change, negative = inhibition, usual class: inhibitors | 500 tested, 79% active; also: potency is read from the fitted curve at half-maximal effect; % is scaled to controls: 0 for no effect and ±100 for the full control effect; nearly all actives have a fitted effect of over 65% in size
Target sequence (P07378 whole entry, looked up): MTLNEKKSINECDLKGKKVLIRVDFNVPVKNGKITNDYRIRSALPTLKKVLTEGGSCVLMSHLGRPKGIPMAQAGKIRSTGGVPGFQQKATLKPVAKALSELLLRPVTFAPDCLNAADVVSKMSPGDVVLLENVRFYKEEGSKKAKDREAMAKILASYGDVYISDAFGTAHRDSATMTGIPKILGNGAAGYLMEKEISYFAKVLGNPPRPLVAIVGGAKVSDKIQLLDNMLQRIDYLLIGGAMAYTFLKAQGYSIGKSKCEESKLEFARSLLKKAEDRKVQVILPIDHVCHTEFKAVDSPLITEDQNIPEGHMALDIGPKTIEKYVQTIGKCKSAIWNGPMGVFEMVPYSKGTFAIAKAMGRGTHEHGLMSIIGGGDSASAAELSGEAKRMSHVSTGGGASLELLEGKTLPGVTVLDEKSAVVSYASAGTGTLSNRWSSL
Pol iota confirm = qHTS for Inhibitors of Polymerase Iota: Confirmatory Assay for Cherry-picked Compounds. shares compounds with Pol kappa inh. Pol iota primer extension, TAMRA/BHQ fluorescence. Potency, µM, usual class: inhibitors. 1,500 tested, 77% active. AID 720496, 2013; also: potency is read from the fitted curve at half-maximal effect
* = called active by the depositor; ? = inconclusive; · = no result given; [ ] = remark or other dose. The list is not random: actives were taken first. Their share in the collection is about 2.8%. Unless noted, calls follow the shape of the dose curve; as a rule, active = well fitted curve in the direction sought with a large enough effect; inconclusive = small, poorly fitted or top-dose-only effect, or another doubt; inactive = no such curve, though single readings can be large; an effect the other way counts as inactive or inconclusive.

SMILES	Pol iota inh	POLB inh	PI5P4K alpha inh	Pol kappa inh	WRN helicase inh	Pol eta inh	others
CC(=O)Nc1ccc(Nc2nc(C)c([N+](=O)[O-])c(Nc3ccccc3)n2)cc1	7.2%	-26.5%	-17.9	-1.8%	-14.6%	-15.8%
Cc1nn(CCCC(=O)NCc2ccc(F)cc2)c(C)c1[N+](=O)[O-]	11.7%	?	-2.6	-5.8%	7.4%	-20.5%
Cc1nnc(SCc2nnc(-c3cccs3)o2)n1C	16.8%	-6.4%	0.8	-3.5%	-1.3%	-22.7%
O=C(COc1ccc(/C=N/NC(=O)c2ccc(O)cc2)cc1)Nc1cccc([N+](=O)[O-])c1	?	10µM*	-10.6	?	?	14.1µM*	TbPGK inh=11.6µM*;Pol iota confirm=?
Nc1cc(S(=O)(=O)c2ccc(O)c(N)c2)ccc1O	-3.4%	3.3%	-8.3	-16.9%	-10.6%	-8.0%
O=C(CN1C(=O)c2ccccc2C1=O)Nc1ccccc1	-7.3%	28.4%	0.1	-12.9%	-1.9%	-8.3%
CCOc1ccc(-c2cc(C(=O)NC3CCCCC3)[nH]n2)c(C)c1	·	·	0.1	·	0.4%	·
Cc1csc2c(=O)sc(NC(=O)c3cccs3)nc12	?	?	-5.6	5.9%	?	?	TbPGK inh=25.9µM*
Nc1ccc(N2CCCCC2)c2nonc12	?	8.5%	-13.8	-6.2%	?	35.5µM*	Pol iota confirm=?
Cc1ccc(-c2cc(C(=O)N/N=C/c3ccoc3)c3ccccc3n2)cc1	-11.0%	16.8%	-2.2	14.2%	-4.7%	-14.7%
O=C(O)c1ccc(N/N=C/c2ccc3c(c2)OCO3)cc1	23.3%	21.5%	?	-7.6%	-9.2%	-11.7%	TbPGK inh=10.3µM*
O=C1C=CC(=O)c2c(O)c(CO)c(CO)c(O)c21	3.16µM*	·	-89.3*	3.55µM*	7.94µM*	1µM*	TbPGK inh=8.19µM*
Cc1cccc(NC(=O)c2c(C)cc(C)nc2SCC(=O)Nc2c(C)cc(C)cc2C)c1	-12.0%	?	·	-8.8%	·	3.7%
Cc1ccccc1CS(=O)(=O)Cc1ccc(C(=O)NCc2ccc(F)cc2)o1	17.9%	1.3%	·	-3.6%[60.1 µM]	·	-16.1%
COc1ccc2c3c(n(C(=O)OC(C)(C)C)c2c1)C1CC=C(COC(C)=O)CN1CC3 (stereo unspecified)	·	·	-1.9	·	-6.2%	·
COc1cccc(C(=O)O/N=C(\N)c2ccccn2)c1	-9.8%	15.6%	-73.2*	-5.7%	2.7%	-1.4%	TbPGK inh=14.6µM*
COc1ccc2nc3sc(C(=O)Nc4cc(Cl)c(OC)cc4OC)cc3cc2c1	-5.0%	?	·	0.0%	·	?
Cc1ccc(NC(=O)C2CCN(S(=O)(=O)c3ccc4c(c3)CCCC(=O)N4)CC2)cc1N(C)C	32.6%	19.5%	-4.6	3.0%	1.7%	-14.8%
O=Cc1ccc(-c2ccccc2C(=O)O)o1	83.2%	?	13.5	-11.6%	-4.7%	4.1%
CC1(C)C=Cc2c(ccc3c2OC[C@H](c2ccc(O)cc2O)C3)O1	6.1%	·	23.0	-3.8%	-17.1%	-12.6%
CN(C)c1ccc(CC(=O)N2CCCC(c3cc(C(=O)Nc4ccc(C(C)(C)C)cc4)no3)C2)cc1 (stereo unspecified)	·	·	-2.2	·	-3.8%	·
N#C/C(=C\c1ccco1)c1nc2ccccc2s1	110.1%	1.5%	4.3	-5.9%	8.4%	-19.2%
Cc1cc(Cl)ccc1C(O)c1ncc(-c2cccc(C(F)(F)F)c2)[nH]1 (stereo unspecified)	·	·	14.3	·	-3.6%	·
CCCSc1ccc2nc(-c3ccccc3)cn2c1	-11.6%	-0.3%	-13.6	-27.7%	-30.9%	-11.7%	TbPGK inh=18.3µM*
C[C@@H]1CN([C@H](C)CO)C(=O)CCCn2cc(nn2)CO[C@H]1CN(C)S(=O)(=O)c1ccc(-c2ccccc2)cc1	·	·	-0.6	·	16.6%	-20.4%
SMILES	Pol iota inh	POLB inh	PI5P4K alpha inh	Pol kappa inh	WRN helicase inh	Pol eta inh	others
CCCCn1c(N)c(-c2nc3ccccc3o2)c2c([N+](=O)[O-])nn(C)c(=O)c21	?	?	-24.6	-11.2%	?	?	Pol iota confirm=42.3*
Cc1cccc(-n2nc(C)c3c(C(=O)O)cc(-c4cccs4)nc32)c1	98.0%	-11.2%	19.1	-6.4%	-10.7%	-9.1%
CNNC(=S)Nc1cccc(SC)c1	-26.7%[58.9 µM]	4.7%	7.6	-2.5%	-11.2%	-15.2%
CC1CCN(C(=O)CSc2nnc3ccc(-c4cccnc4)nn23)CC1	29.4%	·	-4.6	-12.2%	-8.2%	-4.3%
CC(C)[C@@H]1CC[C@@H](C)C[C@@H]1P(=O)(c1ccccc1)c1ccccc1	·	·	·	5.1%[60.1 µM]	·	·
Cc1ccc2nc(/C(C#N)=C\c3cc(C)n(-c4cccc([N+](=O)[O-])c4)c3C)[nH]c2c1	-8.3%[58.9 µM]	-0.8%	·	-12.3%	-12.3%	-7.5%
Cc1csc(N=Nc2ccc(N(C)C)cc2)[n+]1[O-]	·	·	-55.5*	·	-31.9%	?	TbPGK inh=13µM*
O=C(/C=C/c1ccc([N+](=O)[O-])cc1)Oc1ccc(/C=N/NC(=O)c2ccncc2)cc1	79.4µM*	-1.6%	-1.3	22.4µM*	-13.1%[11.6 µM]	?	Pol iota confirm=?
c1ccc(-c2cn3c(n2)-c2ccccc2C3)cc1	14.9%	-1.2%	-21.6	4.7%	3.7%	?	TbPGK inh=14.6µM*
Cc1cccc(C)c1NC(=O)CN(C)C(=O)c1cccc(-n2cccc2)c1	8.91µM*	·	?	?	70.8µM*	10µM*	Pol iota confirm=?
CC(=O)Nc1ccc(/C=C2\C=Cc3ccccc32)cc1	-1.1%	·	·	-3.8%	·	·
Cc1nn(-c2ccc(F)cc2)c(Cl)c1/C=N/NC(=O)c1cccs1	1.9%	-12.4%	-6.1	-11.6%	-12.9%	?
O=C1NC(=O)/C(=C/c2ccccc2Oc2ccc(Cl)cc2)S1	?	?	-4.8	-24.8%	-13.2%	3.3%
CCc1ccc(-n2c(=O)c3ccccc3n(CC(=O)NCCc3ccc(OC)c(OC)c3)c2=O)cc1	-5.6%	15.0%	·	-16.6%	·	-8.1%
O=[N+]([O-])c1ccc2nc(SCc3cn4cc(Cl)ccc4n3)[nH]c2c1	28.2µM*	5.62µM*	-7.6	-28.5%	?	50.1µM*	Pol iota confirm=?
